# gsp agonist: agonists of gsp mutant (McCune-Albright syndrome); gsp mutant cells, cAMP HTRF, 30 min; Potency, µM (highest dose often 76.9 µM), actives largely listed as activators; 0.13% of 340,000 active; AID 624287; active = well fitted activation curve with a large enough effect; inconclusive = small, poorly fitted or top-dose-only effect, or another doubt; inactive = no such curve, though single readings can be large or run the other way; cell line not stated here;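 also: phosphodiesterase inhibitor Ro 20-1724 added with compounds to block cAMP breakdown; nearly all actives have a fitted effect of over 60% in size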
#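 Cells stably selected in G418 were plated at 2000/well, grown 16-24 hr, then given compounds in DMSO with the PDE inhibitor […] (300 uM solution added) for 30 min at 37C; cAMP was read by HTRF.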
# Coupling enz: counter-screen for Giardia aldolase inhibitors: coupling enzyme system | coupling enzyme system counterscreen, AmpLite Red fluorescence | activity change, negative = inhibition, % at 58.2 µM, hits read low | 0.67% of 290,000 active | AID 2472; in the data active = activity change below about -30%
#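 Final compound at 57.5 uM, incubated 10 min at RT with coupling enzyme reagent (glyceraldehyde-3-phosphate), then 20 min with substrate and AmpLite Red detection. Fluorescence read at 525/598 nm; tests interference with the coupling assay, not aldolase inhibition.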
# gsp antag: antagonists of gsp mutant (McCune-Albright syndrome). Potency, µM (top dose mostly 76.9 µM), most hits filed as inhibitors. AID 624288. 0.4% of 340,000 active. gsp-mutant cells, cAMP HTRF, 30 min; calls by dose curve; cell line not stated here;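 also: intracellular cAMP measured with PDE inhibitor Ro 20-1724 present during compound exposure; nearly all actives have a fitted effect of over 65% in size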
#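 G418-selected cells were plated in DMEM/10% FBS for 16-24 h at 37C, then treated with compounds plus the PDE inhibitor […] (300 uM solution added) for 30 min at 37C. Intracellular cAMP was measured by HTRF after 30 min lysis at room temperature.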
# RXFP1 antag: blocks the human relaxin receptor RXFP1; activity change, negative = inhibition, % at 57.5 µM; HEK293-RXFP1, relaxin-stimulated cAMP HTRF, 30 min; stronger effect = lower value; AID 1259400; 0.59% of 350,000 active; Q9HBX9;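 active = activity change of -60% or lower, but not beyond a set lower limit; inconclusive = change between -60% and -40%, or beyond the set limit; inactive = change above -40%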
# Target sequence (Q9HBX9 whole entry, looked up): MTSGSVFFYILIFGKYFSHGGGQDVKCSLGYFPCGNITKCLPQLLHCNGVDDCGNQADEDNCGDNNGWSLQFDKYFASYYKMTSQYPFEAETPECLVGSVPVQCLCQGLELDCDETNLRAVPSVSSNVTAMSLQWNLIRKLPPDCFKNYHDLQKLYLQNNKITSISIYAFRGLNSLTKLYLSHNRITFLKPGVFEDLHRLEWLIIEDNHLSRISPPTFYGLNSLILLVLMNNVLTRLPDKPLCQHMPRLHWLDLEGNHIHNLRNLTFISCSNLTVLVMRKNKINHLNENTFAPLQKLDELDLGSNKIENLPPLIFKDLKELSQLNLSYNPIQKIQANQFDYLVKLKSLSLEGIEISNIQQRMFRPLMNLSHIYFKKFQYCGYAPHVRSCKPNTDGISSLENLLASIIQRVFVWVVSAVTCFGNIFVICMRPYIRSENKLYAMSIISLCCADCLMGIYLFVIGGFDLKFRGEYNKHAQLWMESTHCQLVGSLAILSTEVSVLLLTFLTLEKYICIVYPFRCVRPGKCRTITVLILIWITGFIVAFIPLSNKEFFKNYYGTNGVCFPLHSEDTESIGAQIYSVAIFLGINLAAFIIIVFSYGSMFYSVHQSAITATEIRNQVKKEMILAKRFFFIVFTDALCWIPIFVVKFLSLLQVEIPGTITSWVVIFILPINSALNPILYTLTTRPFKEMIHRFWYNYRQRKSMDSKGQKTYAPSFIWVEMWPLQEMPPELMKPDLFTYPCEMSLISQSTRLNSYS
# Giardia killer: Giardia lamblia killing | Giardia lamblia trophozoite viability | activity change, % at 7.66 µM, hits read low | 0.15% of 340,000 active | AID 540267; in the data active = activity change below about -80%; inconclusive = between about -30% and that limit;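 also: parasites exposed to compound for two days anaerobically before the ATP read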
#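 Compounds were tested on trophozoites seeded at 100 cells/well and held 48 hrs at 37 deg C anaerobically. An ATP-based luminescent kit measured the remaining live cells.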
# RXFP1 agonist: agonists of human relaxin receptor RXFP1. HEK293T-RXFP1 cAMP TR-FRET, 30 min; response scale: percent of porcine relaxin response, buffer zero. 0.3% of 370,000 active. Potency, µM (highest dose often 57.5 µM), usual class: activators. Q9HBX9; active = well fitted activation curve with a large enough effect; inconclusive = small, poorly fitted or top-dose-only effect; also: nearly all actives have a fitted effect of over 60% in size
#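 HEK293T cells stably expressing RXFP1 were pretreated with the PDE4 inhibitor Ro 20174, exposed to compounds for 30 min at 37C, lysed, and cAMP was read by TR-FRET. Data normalized to buffer (basal) and 29 nM porcine relaxin (100%).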
# A number is an active result; n = inactive; u = inconclusive; x = no result shown; ! = not confirmed by another sample; [ ] = remark or other dose. An excerpt weighted towards active compounds, which were near 1.6% of everything screened.
SMILES,gsp agonist,Coupling enz,gsp antag,RXFP1 antag,Giardia killer,RXFP1 agonist
CCCCCCCCC(C)O (stereo not given),x,n,x,x,x,x
CCCCn1c(-c2ccsc2)nc2c1c(=O)[nH]c(=O)n2CCC,n,-31,n,n,n,u
CN(C)c1cc(Cl)c2nonc2c1N,n,-30,n,n,n,n
O=[N+]([O-])c1cc(/C=N/O)ccc1Sc1ccccc1,n,n,n,-60,n,n
CCCCN(CCN(CCCC)C(=O)N1CCOCC1)C(=O)N1CCOCC1,x,x,x,n,x,x
O=C(NNC(=O)c1cccc2ccccc12)c1ccc2c(c1)OCO2,n[15.4 µM],n,n,n,n,n
COc1ccc(-c2csc(NC(=O)c3ccc(C(C)(C)C)cc3)c2C(=O)O)cc1,n[15.4 µM],x,32µM,n,n,x
Cc1ccc(-c2n[nH]c(=S)n2/N=C/C=C/c2ccccc2[N+](=O)[O-])cc1,n,n,n,n,n,n
COc1ccc(-n2c(=S)[nH]c3cc(C(=O)Nc4cc(OC)c(OC)c(OC)c4)ccc3c2=O)c(OC)c1,n[15.4 µM],n,n,n,n,n
COc1ccc(-c2cn3cc(C)ccc3n2)cc1F,n[15.4 µM],-34,n,n,u,n
Nc1ccc(C(=O)OCC(O)CO)cc1 (stereo not given),x,x,x,n,x,x
COc1ccc(C2CC(c3ccccc3)=NN2C(=O)COC(=O)c2nc3nccc(C)n3n2)cc1 (stereo not given),n,n,n,n,n,n
COC(=O)CCN(C)CCC(=O)OC,n,n,50.1µM,n,n,n
COc1ccc(NC(=S)Nc2ccc3nccnc3c2)cc1,n,-38.0,n,n,n,n
O=C(/C=C/c1ccccc1)OCc1ccccc1,x,x,x,n,x,x
CC1(C)Cc2c(C#N)c(N)sc(=S)c2CS1,n,-44,n,n,n,n
O=[N+]([O-])c1ccc(-c2cnc(SC(c3ccccc3)c3ccccc3)[nH]2)cc1,n[15.4 µM],n,35µM,u,n,n
CCS(=O)(=O)c1ccc(OC)c(C(=O)OC)c1,x,x,x,n,x,x
CCCc1ccc(-c2cc(C(=O)NN3CCOCC3)c3ccccc3n2)cc1,n,x,n,n,n,n
Cc1c(N=C2N=C(NC(=O)c3ccc(F)cc3)c3ccccc32)c(=O)n(-c2ccccc2)n1C,n[15.4 µM],n,n,n,n,n
COC(=O)C1=C(C)NC(=O)C1(NC(=O)c1ccc(Cl)cc1)C(F)(F)F (stereo not given),x,x,x,n,x,n
Cc1cc(SCC(=O)NC2CC2)nc2ccccc12,n[15.4 µM],x,n,n,n,x
CN(C)S(=O)(=O)c1ccc(-c2csc(N/N=C/c3ccc(O)cc3)n2)cc1,n[15.4 µM],n,31.6µM,u,n,n
COc1ccc(-n2c(=S)[nH]c3cc(C(=O)NCc4cccnc4)ccc3c2=O)c(OC)c1,n,n,n,-71.1,n,n
CCC/C=N/Nc1nc2ccccc2s1,n[15.4 µM],n,u,-90.8,n,n
SMILES,gsp agonist,Coupling enz,gsp antag,RXFP1 antag,Giardia killer,RXFP1 agonist
COc1ccc(N2C(=O)CCSC23C(=O)N(Cc2ccc(F)cc2)c2ccccc23)cc1 (stereo not given),x,x,x,-82,x,n
Fc1ccc(Nc2nc3nonc3nc2Nc2cccc(C(F)(F)F)c2)cc1,x,x,x,-74,x,n
CN(C)c1ccc(NC(=O)C2C3C=CC(C3)C2C(=O)O)cc1 (stereo not given),n,n,28µM,-119,n,n
COCCn1c(N)c(S(=O)(=O)c2cccs2)c2nc3ccccc3nc21,n,-33,n,n,n,n
Cn1c(C(=O)NCCN2CCOCC2)cc2c(=O)n(C)c3ccccc3c21,n,n,n,n,n,n
O=[N+]([O-])c1ccc(-c2nc3ccc([N+](=O)[O-])cc3[nH]2)cc1,u,n,u,n,n,n
Oc1ccc2ccccc2c1C=Nc1ccccc1-c1nc2ccccc2[nH]1,n,-32,n,x,n,n
CCCNc1nc(Nc2ccc(C)cc2)nc(N2CCCC2)n1,n,n,32µM,n,n,n
O=C1C=CC(=O)C2=C1C1c3ccccc3C2c2ccccc21,x,n,x,x,x,x
CC(N=Cc1cccc(O)c1O)c1ccccc1 (stereo not given),n,-39.0,n,n,n,n
CCCn1c(C)cc(C)c(C#N)c1=O,n,n,n,n,n,n
O=C(Nc1nccs1)C1CC(=O)N(c2ccc(F)cc2)C1 (stereo not given),n,n,n,n,n,n
CCC(=O)O[C@]1(C(=O)COC)[C@@H](C)C[C@H]2[C@@H]3CCC4=CC(=O)C=C[C@]4(C)C3(F)[C@@H](O)C[C@@]21C (stereo not given in full),x,x,x,n,x,x
COCc1cc(O)c(O)c(O)c1-c1c(COC)cc(O)c(O)c1O,x,-49,x,x,x,x
CCC(=O)N1N=C(c2ccc(Cl)cc2)CC1c1ccco1 (stereo not given),n[15.4 µM],n,n,-64,n,n
CCc1nnc(NC(=O)c2ccc(OC)cc2OC)s1,n,n,n,n,n,n
O=C(CCSCCc1ccccn1)Nc1ccc(Cl)cc1,x,x,x,n,x,n
CCOc1ccc2nc(Cl)c(C3CC(c4ccco4)=NN3S(C)(=O)=O)cc2c1 (stereo not given),n[15.4 µM],n,n,-70.6,n,n
CC1(C)COC(Cn2c3ccccc3c3ccccc32)O1 (stereo not given),n,n,n,-65,n,n
CCCn1c(N)c(C(=O)CN(C)CC(=O)Nc2cc(C)ccc2C)c(=O)[nH]c1=O,n[15.4 µM],x,n,n,n,n
COc1cc(OC)c(C2C(C#N)=C(N)OC3=C2C(=O)CC(C)(C)C3)cc1OC (stereo not given),n,n,n,n,n,n
CC1CCN(C(=O)C2CCCN2S(=O)(=O)c2ccc(Cl)cc2)CC1 (stereo not given),n,x,n,n,n,n
CC(=O)Nc1nonc1-c1nnc(SCC(=O)Nc2cc(Cl)ccc2C)n1C,x,x,x,n,x,n
Cc1ccc(Nc2c(-c3ccc(C)s3)nc3cccc(C)n23)cc1,x,x,x,x,n,x
CN(C)c1ccc(/C=C/c2ccc3c4ccccc4ccc3[n+]2-c2ccccc2)cc1,n[15.4 µM],n,39.8µM,u,n,n
Cc1cc(C)cc(NC(=S)/C(=C(\[O-])c2ccc(Cl)s2)[n+]2cccc(C)c2)c1,n[15.4 µM],n,n,n,n,n
CCCn1c(CN2CCCCC2C)nc2c1c(=O)n(C)c(=O)n2C (stereo not given),n,n,n,n,n,n
O=C(O)c1ccc(-c2ccc3cc(C45CC6CC(CC(C6)C4)C5)c(O)cc3c2)cc1,x,n,x,x,x,x
CCc1ccc(CN(Cc2ccco2)C(=O)COc2ccc(Cl)cc2C)cc1,x,x,x,-68.8,x,n

# Compound activity as filed in PubChem BioAssay.
